Hits are enriched below; roughly 4% of the tested compounds scored in any of these assays.
ADAM10 inh = inhibits human ADAM10 | inhibition, % at 7 µM | O14672 | hit rate 0.62% among 370,000 | recombinant ADAM10, EDANS/DABCYL FRET peptide cleavage, 3 h;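 active = inhibition above a per-campaign cutoff equal to the mean of compounds falling between control-based bounds plus 3 SD, cut at about 20% in these data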;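 note: 0% = DMSO wells while the 100% control is not disclosed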
FAS TE block = inhibitors of human fatty acid synthase thioesterase domain; P49327; recombinant FAS-TE, OMFH fluorogenic substrate, fluorescence endpoint; inhibition, % at 15 µM; hit rate 0.67% among 360,000;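 active = compounds whose normalised, plate-corrected inhibition of enzyme fluorescence in the single-dose primary screen is 50% or more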;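 note: 0% = DMSO with enzyme and 100% = substrate without enzyme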
NR3A LBD binder = modulates the human NR3A ligand-binding domain; hit rate 2.5% among 340,000; AID 1259313; Tm shift relative to glycine control, % at 25 µM; NR3A LBD differential scanning fluorimetry, Tm shift; 0% = protein alone, 100% = glycine-bound protein;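 active = melting temperature shift of at least 10% of the positive control shift, at one fixed dose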
aDG glyco up = alpha-DG glycosylation activation. activation, % at 10 µM. Pro5-aDG cells, alpha-DG glycosylation AlphaScreen (IIH6); 0% Pro5, 100% B10-LARGE cell signal. AID 624168. hit rate 0.22% among 360,000;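 active = activation of at least 8% versus controls, or a plate z-score of at least 8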;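 note: Pro5 are CHO cells carrying HIG-tagged alpha-DG that lacks glycosylation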
ADAM17 inh = inhibits human ADAM17. P78536. recombinant ADAM17, EDANS/DABCYL FRET peptide cleavage. inhibition, % at 6.95 µM. hit rate 0.83% among 370,000;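 active = inhibition above the mean of compounds lying between control limits plus 3 SD, set per campaign, cut at about 8.5% in these data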;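 note: 0% = DMSO-only wells as the low control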
* hit, by the source's call; nt = not tested or not shown.

SMILES	ADAM10 inh	FAS TE block	NR3A LBD binder	aDG glyco up	ADAM17 inh
COc1ccc(-c2coc3cc(O)cc(O)c3c2=O)cc1	1	2	12*	0	-5
CC(C)CC(CO)N1CCN(C(=O)c2ccccc2)CCC1=O (configuration not stated)	-1	-10	-2	0	-3
N#CCCn1cc(/C=C2\NC(=S)N(c3ccccc3)C2=O)c(-c2ccc(-c3ccccc3)cc2)n1	-2	20	22*	2	-3
CCOC(=O)c1sc(N/N=C/c2cccc(C)c2)nc1C	-9	0	-1	0	-7
COc1cccc(C(=O)Nc2ccc(-c3nnc(-c4ccco4)o3)cc2)c1	-91	20	10*	0	-42
COc1ccccc1NC(=O)CN1C(=O)NC2(CCCCCCC2)C1=O	2	-2	-2	0	6
Cc1ccc(S(=O)(=O)Nc2ccc(C(=O)NCc3ccccn3)cc2)cc1	-4	0	13*	0	-4
Cc1ccc(C)c(S(=O)(=O)Nc2ccc(C(=O)N3CCCCC3)cc2)c1	-7	-1	14*	0	-3
Cc1ccc(NC(=O)c2ccc(N/N=C/c3cccc(O)c3)c([N+](=O)[O-])c2)cc1	1	0	256*	0	-3
COc1ccc(Cl)cc1NC(=O)COC(=O)c1cc(NS(=O)(=O)c2cccs2)ccc1O	8	32	25*	0	-9
Cc1cccc(NC(=O)Nc2cc(C)on2)c1	1	3	-12	0	-3
O=C(/C=C/c1cccs1)N1CCC2(CC1)Oc1ccc(F)cc1C(=O)C21CC(c2ccccc2)=NO1 (configuration not stated)	4	25	-1	0	3
CC1=C(C(=O)Nc2cccc(C(=O)N3CCN(c4cccc(C(F)(F)F)c4)CC3)c2)SCCO1	6	15	-3	0	0
Oc1ccc(/C=N/Nc2nc(-c3cccnc3)nc3ccccc23)c(O)c1	1	-3	16*	0	0
CCCCCCn1c(=O)c(Cc2ccccc2)c(O)c2ccccc21	-15	-2	-7	0	-3
O=C(O)CN1C(=O)/C(=C\c2cc(Br)ccc2OCc2ccc(Cl)cc2Cl)SC1=S	nt	86*	29*	0	nt
COc1cc(NC(=O)c2cc(-c3cccs3)on2)cc(OC)c1OC	10	14	1	0	0
CC(C)(C)c1ccc(Oc2cccc(C3CC(=O)C(C4NCCc5ccccc54)C(=O)C3n3cncn3)c2)cc1 (configuration not stated)	6	3	-6	0	0
COc1cc(C(=O)Nc2ccc(-c3nc4cc(C)ccc4o3)c(O)c2)cc(OC)c1OC	-17	36	35*	0	-9
CCCCNC(=O)Cc1ccc(C)cc1	-2	-11	2	0	0
CCCc1nn(C)c(C(=O)Nc2ccc3ccccc3c2)c1Cl	3	17	17*	0	3
O=C(CCn1nc(-c2ccc(Cl)cc2)ccc1=O)N1CCN(c2ccccc2)CC1	1	51*	1	0	3
O=C(CCN1C(=O)S/C(=C\C=C\c2ccccc2)C1=O)Nc1ccc(O)cc1	2	4	13*	0	0
CCc1ccc(NC(=O)c2c(C(=O)Nc3ccccc3)sc3nc(C)cc(=O)n23)cc1	-10	-4	-1	-1	1
CCOc1cc(/C=C2/NC(=O)N(Cc3ccccc3F)C2=O)ccc1O	-5	5	30*	0	-1
CC(C)[C@H](COC=O)NC(=O)[C@H]1O[C@@H](n2ccc(N)nc2=O)[C@H](O)[C@@H]1O	-6	-4	nt	0	2
COc1ccccc1NC(=O)CSc1nnc(Cc2cccn2C)n1CCc1ccccc1	2	3	0	0	-2
Cc1ccc2c(c1)C(=O)N1[C@H]3c4cc(Br)ccc4OC[C@@H]3[C@H](c3ccccc3)[C@]1(C)C(=O)N2	2	33	-2	0	-4
CC(C)NC(=O)c1ccccc1NC(=O)C1CCCO1 (configuration not stated)	-7	-8	-2	0	-6
CCNC(=S)Nc1ccc2c(c1)oc1ccccc12	8	9	10*	0	-2

Assay outcomes: PubChem, several laboratories
